# Experimental data: PubChem BioAssay (NCATS)
# Inconclusive results are not listed. Entries that show only a call come without a potency. Activity calls are given as the source filed them. Calls follow the shape of the dose curve; as a rule, active = well fitted cell-killing curve with a large enough effect; inconclusive = small, poorly fitted or top-dose-only effect; inactive = flat fitted curve, though single readings scatter.
# Assay: Cell Viability - LYMP2-007 (AID 979);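 also: cells exposed to compound for 24 h before reading; nearly all actives have a fitted effect of over 60% in size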
# Conditions: LYMP2-007 lymphoblastoid cell viability; series mostly up to 92.2 µM
# From the text: NIH Chemical Genomics Center [NCGC]
# NIH Molecular Libraries Screening Centers Network [MLSCN]
# National Institutes of Environmental Health Sciences [NIEHS]
# National Toxicology Program [NTP]
# We have developed a 1536-well cell-based assay for quantitative high throughput screening (qHTS) against a number of cell lines to determine in vitro cytotoxicity of small molecules. This particular assay uses a human lymphoblastoid cell line (LYMP2-007) purchased from Coriell Institute for Medical Research.
# NCGC Assay Protocol Summary:
# The CellTiter-Glo luminescent cell viability assay (Promega) is a homogeneous method to measure the number of viable cells in culture. The end point readout of this assay is based on quantitation of intracellular ATP, an indicator of metabolic activity, using the luciferase reaction. Luciferase catalyzes the oxidation of beetle Luciferin to oxyluciferin and light in the presence of ATP. The luminescent signal is proportional to amount of ATP present.
# Using the CellTiter-Glo luminescent cell viability assay, the amount of cellular ATP was measured in the lymphoblastoid cell line with complete culture medium following compound treatment for 24 hours. The assay was performed in opaque white Kalypsys 1536-well plates. In the screen, tetraoctylammonium bromide was used as positive control. Library compounds were measured for their ability to cause acute toxicity in the cell line, as reflected by a decrease in intracellular ATP levels, in a concentration-dependent manner. […] AC50 values were determined from concentration-response data modeled with the standard Hill equation.
# qHTS protocol for CellTiter Glo lymphoblastoid cellular assay
# [Step] [Parameter] [Value] [Description]
# 1. Reagent; 5 uL; 2500 lymphoblastoid cells/well
# 2. Time; 5 hr; 37 C incubation
# 4. Controls; 23 nL; Tetraoctylammonium bromide 6.4pM to 92 uM
# 5. Time; 24 hr; 37 C incubation
# 6. Reagent; 5 uL; CellTiter Glo reagent
# 7. Time; 30 min; Room Temperature
# 8. Detection; Luminescence; Viewlux plate reader
# Keywords: cell viability, cytotoxicity, lymphoblastoid cell line, luminescence, NTPHTS, NTPHTS_NCGC, NIEHS, DSSTox, MLSMR, MLSCN, NIH Roadmap, qHTS, NCGC
# Potency is read from the fitted curve at half-maximal effect.
row,SMILES,Potency
1,ClCCCl,inactive
2,C=CC(=C)CCC=C(C)C,inactive
3,c1ccc2c(c1)[nH]c1ccccc12,inactive
4,CCCCCCCCCCCCCCC1CO1 (stereo not given),inactive
5,C=CCc1ccc(OC)c(OC)c1,inactive
6,CN(C)C=O,inactive
7,Cc1c(N=C=O)cccc1N=C=O,inactive
8,CN(C)CCCCCCN(C)C,inactive
9,O=C(/C=C/c1ccc(O)c(O)c1)O[C@@H](C(=O)O)[C@@H](OC(=O)/C=C/c1ccc(O)c(O)c1)C(=O)O,inactive
10,C=CC(=O)OCCOCCOCCOCCOC(=O)C=C,20 µM (active)
11,Clc1cc(Cl)c(Cl)cc1Cl,inactive
12,CC1=C2[C@H](/C=C(\C)C(=O)O)CC[C@@H](C)[C@H]2CC1,inactive
13,Cc1ccc([N+](=O)[O-])cc1N,inactive
14,C=CCOC(=O)c1ccccc1C(=O)OCC=C,inactive
15,O=[N+]([O-])c1cccc(Cl)c1Cl,inactive
16,CCCCCCCCCCCCCC(=O)O,inactive
17,CCC(O)OC(O)CC (stereo not given),inactive
18,O=C(O)c1ccccc1C(c1ccc(O)cc1)c1ccc(O)cc1,inactive
19,Cc1cccc([N+](=O)[O-])c1C,inactive
20,C/C=C\c1ccc(OC)cc1,inactive

row,SMILES,Potency
1,c1ccc2c(c1)c1cccc3ccc4cccc2c4c31,inactive
2,CCCCC(CC)CN (stereo not given),inactive
3,COC(=O)CCCCC(=O)OC,inactive
4,COc1c2ccoc2cc2oc(=O)ccc12,inactive
5,CC1(C)CC(N=C=O)CC(C)(CN=C=O)C1 (stereo not given),inactive
6,COC(=O)c1ccc(C)cc1,inactive
7,O=C1c2ccccc2C(=O)C1c1ccc2ccccc2n1,39.8 µM (active)
8,CC(=O)OC/C=C(\C)CCC=C(C)C,inactive
9,Cc1ccccc1C,inactive
10,C=C(C)C1CC=C(C)C(O)C1 (stereo not given),inactive
11,COC(=O)c1ccc(C=O)cc1,inactive
12,CCCCOCCO,inactive
13,COc1cc(/C=C/c2ccccc2)oc(=O)c1,inactive
14,COCC(=O)O,inactive
15,Cc1ccc(N)c([N+](=O)[O-])c1,inactive
16,CC(C)=CCCC(C)CCO (stereo not given),inactive
17,O=C(O)c1ccc(O)cc1O,inactive
18,CCO[Si](CCCN)(OCC)OCC,inactive
19,O=C1CCc2ccccc2O1,inactive
20,Clc1cc(Cl)c(Cl)c(Cl)c1Cl,inactive
